Common to all, as to assay: NCI-60 one-dose screen, 48 h (100 = growth as untreated, 0 = no growth, -100 = all killed)
For one assay, the system named is A549/ATCC NSCLC. Conditions: 10 µM unless noted.
In another assay the test system is K-562 leukemia. The following applies: 10 µM unless noted.
The test system of a further assay is SF-295 CNS. Conditions: 10 µM unless noted.
The next assay relates to SF-539 CNS. The following applies: 10 µM unless noted.
In another assay the test system is UACC-257 melanoma. The following applies: 10 µM unless noted.
The test system of the next assay is HCT-15 colon. The following applies: 10 µM.
The next assay deals with HT29 colon. The following applies: 10 µM unless noted.
The subject of a further assay is SNB-75 CNS. The following applies: 10 µM unless noted.
The next assay concerns PC-3 prostate. Conditions: 10 µM unless noted.
In the next assay the test system is SK-MEL-5 melanoma. The following applies: 10 µM unless noted.
The test system of the next assay is SK-MEL-2 melanoma. The following applies: 10 µM unless noted.
In a further assay the test system is ACHN renal. Conditions: 10 µM unless noted.
The subject of another assay is A498 renal. The following applies: 10 µM unless noted.
For another assay, the system named is HL-60(TB) leukemia. The following applies: 10 µM unless noted.
Another assay relates to OVCAR-8 ovarian. The following applies: 10 µM unless noted.
The next assay has as its system OVCAR-4 ovarian. The following applies: 10 µM unless noted.
In a further assay the test system is IGROV1 ovarian. The following applies: 10 µM.
The subject of a further assay is HS 578T breast. Conditions: 10 µM unless noted.
For the next assay, the system named is T-47D breast. Conditions: 10 µM unless noted.
For the next assay, the system named is HCC-2998 colon. Conditions: 10 µM unless noted.

This is part of a sample that, as a whole, favours compounds with a hit. Of some 83,000 tested, about 20% had one in any assay.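 96-well plates, one dose, 48 hours. Percent growth reported; active if below 10.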 A number with no mark means an inactive call. Active and inactive are the calls of the source.

For `NC(Cc1ccc(O)cc1)C(=O)N/N=C/c1ccc(N(CCCl)CCCl)cc1` (centres undefined), the growth was 52.3% with A549/ATCC NSCLC; 41.3% with K-562 leukemia; 48.5% in the assay on SF-295 CNS; 33.3% in the assay on SF-539 CNS; 93.6% with UACC-257 melanoma; 85.8% in the assay on HCT-15 colon. Moreover, the growth in the assay with HT29 colon was 100%; in the assay on SNB-75 CNS it was 70.2%; in the assay on PC-3 prostate, 56%; with SK-MEL-5 melanoma it was 88.9%; with SK-MEL-2 melanoma it was 72.8%; in the assay with ACHN renal, 75.1%. Further, the growth in the assay on A498 renal is 82.3%; in the assay with HL-60(TB) leukemia it was 8.82% (active); with OVCAR-8 ovarian, 80.5%; in the assay on OVCAR-4 ovarian, 90.6%; with IGROV1 ovarian, 63.4%; in the assay on HS 578T breast, 91.9%. The results for the growth with T-47D breast and in the assay on HCC-2998 colon were 79.2% and 87.2%, respectively.

Consider `ClCCN(CCCl)c1ccc(C=NCCc2c[nH]c3ccccc23)cc1`, for which the growth in the assay on A549/ATCC NSCLC was 88.6%; in the assay with K-562 leukemia, 82.4%; in the assay with SF-295 CNS, 35.6%; with SF-539 CNS, 71.8%; in the assay with UACC-257 melanoma, 99.9%; in the assay with HCT-15 colon it was 90.3%. The growth with HT29 colon was 85.1%; in the assay on SNB-75 CNS, 82.5%; with PC-3 prostate it was 57%; in the assay on SK-MEL-5 melanoma, 75.8%; in the assay on SK-MEL-2 melanoma it was 125%; with ACHN renal, 44.5%. Besides, the growth with A498 renal is 1.98% (active); in the assay with HL-60(TB) leukemia, 91%; in the assay with OVCAR-8 ovarian, 74.8%; with OVCAR-4 ovarian it was 92.9%; with IGROV1 ovarian, 84.2%; in the assay on HS 578T breast, 89.8%. Further, the values for the growth with T-47D breast and in the assay with HCC-2998 colon were 80.6% and 91.8%, respectively.

For `O=C1C=CC(=O)C2C1C1(Cl)C(Cl)=C(Cl)C2(Cl)C1(Cl)Cl` (centres undefined), the growth with A549/ATCC NSCLC was 60.6%; in the assay on K-562 leukemia, 29.2%; in the assay with SF-295 CNS it was 39.5%; in the assay on SF-539 CNS, 62.5%; in the assay on UACC-257 melanoma, 57.5%; in the assay on HCT-15 colon, 54.3%. In addition, the growth was 76.7% in the assay with HT29 colon; 40.3% in the assay with SNB-75 CNS; 44.3% with PC-3 prostate; 47.5% with SK-MEL-5 melanoma; 37% with SK-MEL-2 melanoma; 50.8% in the assay with ACHN renal. Also, the growth in the assay on A498 renal is 36.1%; in the assay with HL-60(TB) leukemia it was 9.38% (active); with OVCAR-8 ovarian it was 74.3%; with OVCAR-4 ovarian, 58.1%; in the assay on IGROV1 ovarian, 56.4%; in the assay with HS 578T breast it was 58.2%. Besides, in the assay on T-47D breast, the growth is 28%.

`Nc1c(Br)cc2c3c(cccc13)-c1ccccc1-2`: the growth with A549/ATCC NSCLC is 77.2%; in the assay with K-562 leukemia it was 38.3%; with SF-295 CNS it was 74.5%; in the assay on SF-539 CNS, 77.7%; in the assay on UACC-257 melanoma, 88.4%; in the assay with HCT-15 colon it was 49.3%. Moreover, the growth was 103% with HT29 colon; 60.9% in the assay on SNB-75 CNS; 47.4% in the assay with PC-3 prostate; 84.8% with SK-MEL-5 melanoma; 64.4% in the assay on SK-MEL-2 melanoma; 75.7% with ACHN renal. In addition, the growth is 70.5% in the assay with A498 renal; 82.7% with HL-60(TB) leukemia; 70.9% with OVCAR-8 ovarian; 62.1% in the assay on OVCAR-4 ovarian; 48.1% with IGROV1 ovarian; 50% in the assay with HS 578T breast. Further, the values for the growth in the assay on T-47D breast and in the assay with HCC-2998 colon were 38.6% and 80.7%, respectively.

Turning to `[N-]=[N+]=NC(C(=O)O)c1ccccc1` (centres undefined), the growth in the assay on A549/ATCC NSCLC is 95.2%; in the assay with K-562 leukemia, 94.3%; in the assay on SF-295 CNS, 102%; in the assay on SF-539 CNS, 93.9%; in the assay with UACC-257 melanoma, 98.3%; in the assay with HCT-15 colon it was 101%. Also, the growth was 99.1% in the assay on HT29 colon; 96.6% in the assay on SNB-75 CNS; 112% with PC-3 prostate; 116% in the assay on SK-MEL-5 melanoma; 99.5% in the assay on SK-MEL-2 melanoma; 100% in the assay with ACHN renal. Further, the growth in the assay on A498 renal was 101%; in the assay with HL-60(TB) leukemia it was 89.4%; in the assay with OVCAR-8 ovarian it was 100%; in the assay on IGROV1 ovarian it was 98%; in the assay on HS 578T breast, 113%; in the assay with T-47D breast, 103%. For the same compound, the growth in the assay on HCC-2998 colon is 96.9%.

For the compound `COc1ccc(C2=NN(c3ccccc3)C(c3sc(N(CCCl)CCCl)nc3Cl)C2)cc1` (centres undefined), the growth in the assay on A549/ATCC NSCLC is 85.6%; in the assay on K-562 leukemia, 64.1%; in the assay on SF-295 CNS, 93.2%; in the assay on SF-539 CNS, 104%; in the assay on UACC-257 melanoma, 89.7%; in the assay with HCT-15 colon, 97.9%. Moreover, the growth with HT29 colon was 72.6%; in the assay with SNB-75 CNS it was 74.2%; in the assay with PC-3 prostate it was 69.5%; in the assay on SK-MEL-5 melanoma it was 83.7%; in the assay with SK-MEL-2 melanoma it was 91.3%; in the assay on ACHN renal, 82.6%. The growth with A498 renal is 122%; in the assay on HL-60(TB) leukemia, 99.8%; in the assay on OVCAR-8 ovarian, 87.8%; in the assay on OVCAR-4 ovarian, 91.9%; in the assay with IGROV1 ovarian, 121%; with HS 578T breast, 80.9%. Besides, the growth in the assay with T-47D breast was 69.5%; in the assay on HCC-2998 colon it was 107%.

Take `CC(CC(C#N)(c1ccccc1)c1ccccc1)N1CCOCC1` (centres undefined): the growth is 95.6% in the assay with A549/ATCC NSCLC; 83.5% in the assay with K-562 leukemia; 101% in the assay on SF-539 CNS; 106% in the assay on UACC-257 melanoma; 102% with HCT-15 colon; 106% with HT29 colon. Also, the growth was 104% in the assay on SNB-75 CNS; 90.4% in the assay on PC-3 prostate; 102% in the assay with SK-MEL-5 melanoma; 101% in the assay on SK-MEL-2 melanoma; 102% in the assay with ACHN renal; 88.8% in the assay with A498 renal. For the same compound, the growth was 86.4% in the assay on HL-60(TB) leukemia; 108% in the assay on OVCAR-8 ovarian; 108% in the assay on OVCAR-4 ovarian; 102% with IGROV1 ovarian; 111% in the assay with HS 578T breast; 90% in the assay on T-47D breast.

As for `ClCCN(CCCl)c1ccc(/C=C\c2ccnc3ccccc23)cc1`, the growth with A549/ATCC NSCLC is 71%; in the assay on K-562 leukemia, 60.9%; with SF-295 CNS it was 69.4%; in the assay with SF-539 CNS it was 92.5%; with UACC-257 melanoma, 47.1%; with HCT-15 colon, 75%. The growth in the assay with SNB-75 CNS was 84.6%; in the assay with PC-3 prostate it was 55.5%; with SK-MEL-5 melanoma it was 71.2%; in the assay on ACHN renal, 76%; in the assay on A498 renal, 68.2%; in the assay on HL-60(TB) leukemia it was 46.8%. Also, the growth with OVCAR-8 ovarian is 79.8%; with OVCAR-4 ovarian, 82.3%; in the assay on IGROV1 ovarian, 81.6%; in the assay with HS 578T breast, 89.9%; with T-47D breast, 63.1%; in the assay with HCC-2998 colon it was 91.6%.

Source of the values: PubChem BioAssay (NCI).
